Laboratory results from PubChem BioAssay (Tox21).
Results filed as inconclusive are left out. Active and inactive are the calls of the source. Unless noted, calls come from the whole dose curve.

Legend:
[1] = qHTS assay to identify small molecule agonists of the sonic hedgehog signaling (Shh) pathway (AID 1259368);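 note: NIH/3T3-derived 3T3Gli1-Luc cells carrying a stable Gli1-driven firefly luciferase reporter; series mostly up to about 92 µM; nearly all actives have a fitted effect of over 15% in size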
Summary of the method: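 Luminescence was read after 30 min at room temperature with luciferase reagent. Before that, 3T3Gli1-Luc cells (NIH/3T3 clone, stable Gli1-Luc reporter; 2,000/well) were exposed to compounds for 24 hr at 37C, 5% CO2, compounds being added 4 hr post-plating.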

[2] = qHTS assay to identify small molecule antagonists of the sonic hedgehog signaling (Shh) pathway (AID 1259369); note: nearly all actives have a fitted effect of over 45% in size
Summary of the method: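 Antagonist mode: compound added to 3T3 Gli1-Luc cells followed by conditioned-medium stimulation, 24 h at 37 C, 5% CO2. Inhibition taken as loss of Gli1-driven luciferase luminescence.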

[3] = target: Estrogen receptor beta (Homo sapiens) (UniProt Q92731); assay: qHTS assay to identify small molecule agonists of the estrogen receptor beta (ER-beta) signaling pathway (AID 1259377; active = well fitted activation curve with a large enough effect in the signal ratio in the repeat runs, not every such curve was filed as active; the % refers to the signal ratio)
Summary of the method: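 Screening used GripTite ER-beta-UAS-bla cells held in 2% charcoal-stripped FBS medium. After overnight (16 hr) compound incubation at 37C, beta-lactamase activity was detected with a FRET substrate by fluorescence.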

[4] = target: Estrogen receptor beta (Homo sapiens) (UniProt Q92731); assay: qHTS assay to identify small molecule antagonists of the estrogen receptor beta (ER-beta) signaling pathway (AID 1259378; active = well fitted inhibition curve with a large enough effect in the signal ratio in the repeat runs, not every such curve was filed as active; the % refers to the signal ratio)
Summary of the method: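 ER-beta-UAS-bla HEK293T (GripTite) cells in 2% charcoal-stripped FBS medium were preincubated 6 hr at 37C, dosed with compound, then stimulated with 1 nM E2 (final) for 16 hr; beta-lactamase reporter read by B/G FRET fluorescence after 2 hr substrate loading.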

[5] = qHTS assay to identify small molecule agonists of the androgen receptor (AR) signaling pathway in the presence of an antagonist - cell viability counter screen (AID 1259379; active = well fitted curve in the direction sought with a large enough effect in the repeat runs; an effect the other way counts as inactive or inconclusive;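 note: MDA-kb2 human breast cancer cells carrying an MMTV luciferase reporter; series mostly up to about 92 µM; nearly all actives have a fitted effect of over 25% in size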)
Summary of the method: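 Cytotoxicity counter-screen run in the same wells as the nilutamide-challenged (3.0 µM final) AR agonist assay in MDA-kb2 cells. Compounds tested at 15 concentrations for 16 h, 37 °C without CO2; CellTiter-Fluor fluorescence read.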

[6] = qHTS assay to identify small molecule antagonists of the estrogen receptor beta (ER-beta) signaling pathway - cell viability counter screen (AID 1259382; active = well fitted curve in the direction sought with a large enough effect in the repeat runs; an effect the other way counts as inactive or inconclusive; note: series mostly up to about 92 µM; nearly all actives have a fitted effect of over 55% in size)
Summary of the method: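 Cytotoxicity was measured in the same wells by CellTiter-Glo luminescence after 30 min at room temperature. Cells were ER-beta-bla HEK293T in charcoal-stripped serum, given compound together with 1 nM E2 and incubated 16 h at 37C.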

[7] = qHTS assay to identify small molecule agonists or antagonists of the thyroid stimulating hormone receptor (TSHR) signaling pathway - wild type cell line counter screen (AID 1259384)
Summary of the method: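 Wild-type HEK293 cells were plated 18 h at 37 C/5% CO2, pin-dosed with compound plus Ro20-1724 medium, held 30 min at room temperature, then given cAMP-d2 and anti-cAMP-cryptate; fluorescence was read after 1 h. Fifteen concentrations, triplicate.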

[8] = target: Thyrotropin receptor (Homo sapiens) (UniProt P16473); assay: qHTS assay to identify small molecule antagonists of the thyroid stimulating hormone receptor (TSHR) signaling pathway (AID 1259385); note: nearly all actives have a fitted effect of over 20% in size
Summary of the method: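 TSHR-HEK293 cells were plated and held 18 h at 37C/5% CO2, then given compound plus Ro20-1724 and stimulated with TSH at 1.5 ng/mL final. After 30 min at room temperature, cAMP was detected with cAMP-d2/anti-cAMP-cryptate (1 h) by fluorescence.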

[9] = qHTS assay to identify small molecule agonists of the estrogen receptor alpha (ER-alpha) signaling pathway in the presence of an antagonist - cell viability counter screen (AID 1259386; active = well fitted curve in the direction sought with a large enough effect in the repeat runs; an effect the other way counts as inactive or inconclusive; note: series mostly up to about 92 µM; nearly all actives have a fitted effect of over 30% in size)
Summary of the method: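 Compounds tested at 15 concentrations for 22 h at 37C alongside 10.0nM (final) ICI-182,780 antagonist, in VM7Luc4E2 cells grown in phenol red-free, charcoal-stripped medium. Viability read by CellTiter-Fluor fluorescence after 1 h reagent incubation.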

[10] = target: Progesterone receptor (Homo sapiens) (UniProt P06401); assay: qHTS assay to identify small molecule agonists of the progesterone receptor (PR) signaling pathway (AID 1346784); note: nearly all actives have a fitted effect of over 30% in size
Summary of the method: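 Seed PR-UAS-bla HEK 293T cells (2% charcoal-stripped FBS), incubate 6 hr at 37C; add compounds in DMSO, 16 hr at 37C; add LiveBLAzer B/G substrate, 2 hr RT; read fluorescence intensity.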

[11] = qHTS assay to identify small molecule antagonists of the progesterone receptor (PR) signaling pathway - cell viability counter screen (AID 1346798; active = well fitted curve in the direction sought with a large enough effect in the repeat runs; an effect the other way counts as inactive or inconclusive; note: series mostly up to about 92 µM; nearly all actives have a fitted effect of over 50% in size)
Summary of the method: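 Measures cytotoxicity in parallel with the PR antagonist reporter read: HEK293T PR-UAS-bla cells get compound and R5020 for 16 hr, and remaining viable cells are quantified by CellTiter-Glo luminescence.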

[12] = qHTS assay to identify small molecule agonists of the progesterone receptor (PR) signaling pathway - cell viability counter screen (AID 1346799); note: nearly all actives have a fitted effect of over 45% in size
Summary of the method: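 Using the same plates as the PR reporter screen, HEK293T PR-UAS-bla cells received compounds for 16 hr at 37C and were then lysed with CellTiter-Glo; luminescence was read 30 min later at room temperature.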

[13] = qHTS assay to identify small molecule agonists of the TGF-beta/Smad signaling pathway - cell viability counter screen (AID 1346829; active = well fitted curve in the direction sought with a large enough effect in the repeat runs; an effect the other way counts as inactive or inconclusive; note: top concentration of the series differs between compounds; nearly all actives have a fitted effect of over 45% in size)
Summary of the method: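 Same-well cytotoxicity: CellTiter-Glo added after the 2 hr room-temperature beta-lactamase substrate step, luminescence measured 30 min later; cells had 5 hr of compound at 37 C.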

[14] = qHTS assay to identify small molecule agonists of the TGF-beta/Smad signaling pathway (AID 1346859; active = well fitted activation curve with a large enough effect in the signal ratio in the repeat runs, not every such curve was filed as active; the % refers to the signal ratio; note: series mostly up to about 77 µM)
Summary of the method: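 Beta-lactamase reporter activity downstream of Smad binding elements was measured in stably transfected HEK 293T cells; compounds were incubated for 5 hr, substrate for 2 hr at room temperature.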

[15] = target: Thyrotropin-releasing hormone receptor (Homo sapiens) (UniProt P34981); assay: qHTS assay to identify small molecule antagonists of the thyrotropin-releasing hormone receptor (TRHR) signaling pathway (AID 1346877; active = well fitted inhibition curve with a large enough effect in the repeat runs, not every such curve was filed as active; note: series mostly up to about 51 µM)
Summary of the method: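 Antagonist mode: after a 5 min room-temperature compound exposure, cells were stimulated with 1 nM (final) TRH. Dye-loaded TRHR-HEK293 cells were used, and calcium-dependent fluorescence was followed for 3 min, with 15-point titrations run in triplicate.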

[16] = target: Androgen receptor (Homo sapiens) (UniProt P10275); assay: qHTS assay to identify small molecule agonists of the androgen receptor (AR) signaling pathway in the presence of an antagonist (AID 1259381); note: nearly all actives have a fitted effect of over 15% in size
Summary of the method: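 Agonist-mode confirmation run against 3.0 uM final nilutamide: compounds titrated at 15 concentrations onto MDA-kb2 MMTV-luciferase reporter cells. Luminescence measured with ONE-Glo following 16 hr incubation, 37C, 0% CO2.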

[17] = target: Estrogen receptor (Homo sapiens) (UniProt P03372); assay: qHTS assay to identify small molecule agonists of the estrogen receptor alpha (ER-alpha) signaling pathway in the presence of an antagonist (AID 1259383); note: top concentration of the series differs between compounds; nearly all actives have a fitted effect of over 15% in size
Summary of the method: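 Agonist-mode confirmation run in the presence of 10.0nM (final) ICI-182,780 antagonist. The reporter was ERE-driven luciferase in VM7Luc4E2 cells, grown in charcoal-stripped serum. Cells were exposed to 15-concentration compound series for 22hr, then ONE-Glo luminescence was read.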

[18] = target: Progesterone receptor (Homo sapiens) (UniProt P06401); assay: qHTS assay to identify small molecule antagonists of the progesterone receptor (PR) signaling pathway (AID 1346795; active = well fitted inhibition curve with a large enough effect in the signal ratio in the repeat runs, not every such curve was filed as active; the % refers to the signal ratio)
Summary of the method: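 Screening used a GripTite HEK293T line with PR-responsive UAS-beta-lactamase. Cells were challenged with compound in the presence of 1 nM R5020 final for 16 hr at 37C; B/G FRET substrate, 2 hr room temperature, fluorescence.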

[19] = qHTS assay to identify small molecule antagonists of the TGF-beta/Smad signaling pathway - cell viability counter screen (AID 1346824; active = well fitted curve in the direction sought with a large enough effect in the repeat runs; an effect the other way counts as inactive or inconclusive; note: nearly all actives have a fitted effect of over 50% in size)
Summary of the method: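 SBE-bla HEK 293T cells were plated overnight at 37 C, then given compounds in DMSO plus TGF-beta1 (added as 0.25 ng/mL solution) for 5 hr. After the bla read, CellTiter-Glo was added to the same wells and luminescence read after 30 min at room temperature.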

[20] = qHTS assay to identify small molecule agonists of the estrogen receptor beta (ER-beta) signaling pathway - cell viability counter screen (AID 1259380; active = well fitted curve in the direction sought with a large enough effect in the repeat runs; an effect the other way counts as inactive or inconclusive; note: nearly all actives have a fitted effect of over 30% in size)
Summary of the method: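 Cell viability counter screen: CellTiter-Glo luminescence (30 min, room temperature) measured in the same wells as the beta-lactamase readout, after 16 hr compound exposure at 37C of ER-beta-bla HEK293T cells in 2% charcoal-stripped FBS medium.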
% is set by controls: 0 for no effect and ±100 for the full control effect.

Thyrotropin receptor (Homo sapiens), sequence (P16473 whole entry, looked up): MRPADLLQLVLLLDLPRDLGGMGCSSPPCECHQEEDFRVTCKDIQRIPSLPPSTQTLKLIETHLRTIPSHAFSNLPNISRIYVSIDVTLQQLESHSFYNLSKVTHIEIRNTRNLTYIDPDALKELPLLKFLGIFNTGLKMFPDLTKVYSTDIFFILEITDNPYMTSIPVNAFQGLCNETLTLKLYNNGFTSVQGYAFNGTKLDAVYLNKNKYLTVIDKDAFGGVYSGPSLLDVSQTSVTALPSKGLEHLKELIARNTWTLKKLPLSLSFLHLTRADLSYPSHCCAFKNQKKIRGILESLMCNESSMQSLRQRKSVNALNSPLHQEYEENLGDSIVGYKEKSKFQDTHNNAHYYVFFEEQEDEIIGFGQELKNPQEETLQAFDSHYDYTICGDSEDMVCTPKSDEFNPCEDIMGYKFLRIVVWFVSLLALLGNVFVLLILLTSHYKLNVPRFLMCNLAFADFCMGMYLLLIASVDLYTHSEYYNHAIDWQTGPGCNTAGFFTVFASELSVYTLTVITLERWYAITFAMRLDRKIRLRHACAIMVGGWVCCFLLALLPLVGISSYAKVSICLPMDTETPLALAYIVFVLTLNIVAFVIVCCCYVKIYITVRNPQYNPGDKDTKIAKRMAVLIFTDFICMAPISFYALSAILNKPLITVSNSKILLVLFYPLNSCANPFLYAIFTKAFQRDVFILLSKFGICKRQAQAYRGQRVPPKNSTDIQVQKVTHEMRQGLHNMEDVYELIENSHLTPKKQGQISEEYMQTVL
Estrogen receptor beta (Homo sapiens), sequence (Q92731 whole entry, looked up): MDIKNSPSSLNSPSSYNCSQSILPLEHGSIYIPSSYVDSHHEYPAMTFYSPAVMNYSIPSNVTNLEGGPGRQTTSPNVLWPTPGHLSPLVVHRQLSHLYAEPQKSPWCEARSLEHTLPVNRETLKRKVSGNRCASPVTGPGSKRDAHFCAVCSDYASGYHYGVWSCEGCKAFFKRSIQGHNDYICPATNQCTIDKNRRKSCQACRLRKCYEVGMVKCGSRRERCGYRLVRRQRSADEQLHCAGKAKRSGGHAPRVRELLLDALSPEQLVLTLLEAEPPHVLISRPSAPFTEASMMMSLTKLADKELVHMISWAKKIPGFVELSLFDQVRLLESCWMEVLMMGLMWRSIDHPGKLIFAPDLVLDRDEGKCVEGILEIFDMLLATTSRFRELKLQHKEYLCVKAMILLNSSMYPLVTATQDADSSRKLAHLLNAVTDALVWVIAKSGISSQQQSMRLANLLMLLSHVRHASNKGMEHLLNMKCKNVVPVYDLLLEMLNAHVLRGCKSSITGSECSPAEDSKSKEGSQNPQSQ
Thyrotropin-releasing hormone receptor (Homo sapiens), sequence (P34981 whole entry, looked up): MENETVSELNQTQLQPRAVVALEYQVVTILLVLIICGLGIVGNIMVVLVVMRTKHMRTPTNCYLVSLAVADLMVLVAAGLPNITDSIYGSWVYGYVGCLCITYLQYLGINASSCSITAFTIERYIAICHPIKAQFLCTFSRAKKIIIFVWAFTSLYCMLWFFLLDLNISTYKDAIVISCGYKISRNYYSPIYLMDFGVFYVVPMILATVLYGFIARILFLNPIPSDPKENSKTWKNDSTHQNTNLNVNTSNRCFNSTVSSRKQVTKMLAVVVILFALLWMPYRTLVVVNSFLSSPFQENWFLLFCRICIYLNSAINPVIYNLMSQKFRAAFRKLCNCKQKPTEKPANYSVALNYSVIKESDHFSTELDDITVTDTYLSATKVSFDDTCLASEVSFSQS
Progesterone receptor (Homo sapiens), sequence (P06401 whole entry, looked up): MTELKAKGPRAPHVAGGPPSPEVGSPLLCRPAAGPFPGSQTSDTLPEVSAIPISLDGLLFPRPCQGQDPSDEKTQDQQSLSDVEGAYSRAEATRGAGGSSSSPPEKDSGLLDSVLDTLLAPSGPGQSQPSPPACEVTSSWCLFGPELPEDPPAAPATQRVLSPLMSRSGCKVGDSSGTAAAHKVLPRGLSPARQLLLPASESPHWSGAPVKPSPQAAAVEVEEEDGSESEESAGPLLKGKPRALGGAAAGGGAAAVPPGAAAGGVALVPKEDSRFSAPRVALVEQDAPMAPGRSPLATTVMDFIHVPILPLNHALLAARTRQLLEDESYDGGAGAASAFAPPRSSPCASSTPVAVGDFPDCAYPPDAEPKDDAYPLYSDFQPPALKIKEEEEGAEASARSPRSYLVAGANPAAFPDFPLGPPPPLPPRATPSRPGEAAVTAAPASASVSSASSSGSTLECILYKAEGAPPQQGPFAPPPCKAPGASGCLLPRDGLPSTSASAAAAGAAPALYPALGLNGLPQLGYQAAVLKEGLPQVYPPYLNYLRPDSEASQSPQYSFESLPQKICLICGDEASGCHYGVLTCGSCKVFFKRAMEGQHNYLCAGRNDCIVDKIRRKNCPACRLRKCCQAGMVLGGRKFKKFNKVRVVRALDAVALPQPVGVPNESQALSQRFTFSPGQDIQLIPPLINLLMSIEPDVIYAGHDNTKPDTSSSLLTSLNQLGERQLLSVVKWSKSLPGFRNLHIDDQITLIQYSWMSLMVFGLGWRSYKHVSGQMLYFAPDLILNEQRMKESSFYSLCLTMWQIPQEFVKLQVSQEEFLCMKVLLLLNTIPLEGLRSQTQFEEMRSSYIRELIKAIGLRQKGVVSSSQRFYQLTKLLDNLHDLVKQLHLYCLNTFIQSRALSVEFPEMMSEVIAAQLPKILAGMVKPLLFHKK
Estrogen receptor (Homo sapiens), sequence (P03372 whole entry, looked up): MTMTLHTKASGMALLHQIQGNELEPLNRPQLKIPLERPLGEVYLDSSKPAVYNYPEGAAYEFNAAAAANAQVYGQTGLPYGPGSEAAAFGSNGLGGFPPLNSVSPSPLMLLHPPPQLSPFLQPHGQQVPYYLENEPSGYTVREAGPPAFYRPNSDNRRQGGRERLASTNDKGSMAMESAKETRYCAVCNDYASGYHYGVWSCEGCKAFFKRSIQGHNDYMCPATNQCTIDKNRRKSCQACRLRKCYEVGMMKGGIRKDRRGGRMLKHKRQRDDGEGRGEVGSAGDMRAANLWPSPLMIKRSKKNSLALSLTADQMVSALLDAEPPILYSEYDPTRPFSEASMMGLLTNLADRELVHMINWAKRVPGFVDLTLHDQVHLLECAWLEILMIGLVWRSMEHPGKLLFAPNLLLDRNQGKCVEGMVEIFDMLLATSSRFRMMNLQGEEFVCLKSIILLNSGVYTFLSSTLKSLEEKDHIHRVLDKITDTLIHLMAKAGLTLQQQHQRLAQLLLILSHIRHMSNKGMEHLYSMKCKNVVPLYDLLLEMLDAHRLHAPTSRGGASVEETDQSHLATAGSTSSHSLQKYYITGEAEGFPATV
Androgen receptor (Homo sapiens), sequence (P10275 whole entry, looked up): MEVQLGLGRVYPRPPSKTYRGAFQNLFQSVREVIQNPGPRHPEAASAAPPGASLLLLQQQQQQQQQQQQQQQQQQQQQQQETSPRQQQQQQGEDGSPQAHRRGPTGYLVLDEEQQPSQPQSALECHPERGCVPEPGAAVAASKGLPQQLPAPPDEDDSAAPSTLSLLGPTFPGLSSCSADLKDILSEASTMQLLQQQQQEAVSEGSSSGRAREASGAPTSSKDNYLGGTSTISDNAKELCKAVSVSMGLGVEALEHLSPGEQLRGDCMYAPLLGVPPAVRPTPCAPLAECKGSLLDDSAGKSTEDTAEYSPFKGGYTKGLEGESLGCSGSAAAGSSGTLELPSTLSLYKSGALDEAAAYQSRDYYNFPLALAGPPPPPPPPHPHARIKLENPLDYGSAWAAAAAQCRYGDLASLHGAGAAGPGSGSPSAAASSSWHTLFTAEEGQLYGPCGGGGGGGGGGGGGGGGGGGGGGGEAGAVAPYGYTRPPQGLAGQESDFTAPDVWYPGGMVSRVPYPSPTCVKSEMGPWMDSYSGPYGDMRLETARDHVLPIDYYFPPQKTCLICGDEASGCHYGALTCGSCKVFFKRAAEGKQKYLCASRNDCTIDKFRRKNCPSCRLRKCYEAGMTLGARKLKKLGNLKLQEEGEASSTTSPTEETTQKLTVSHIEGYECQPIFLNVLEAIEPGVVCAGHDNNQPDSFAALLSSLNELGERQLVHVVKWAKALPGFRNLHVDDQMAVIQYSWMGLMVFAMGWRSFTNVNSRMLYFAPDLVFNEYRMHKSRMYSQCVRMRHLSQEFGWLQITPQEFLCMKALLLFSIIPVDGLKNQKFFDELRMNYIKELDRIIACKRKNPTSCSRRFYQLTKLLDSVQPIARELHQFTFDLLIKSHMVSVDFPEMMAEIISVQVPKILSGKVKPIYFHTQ

NS(=O)(=O)c1cc(C2(O)NC(=O)c3ccccc32)ccc1Cl (stereo unspecified)
inactive: Potency [1] | Potency [2] | outcome [3] | Potency [4] | Potency [5] | Potency [6] | outcome [7] | Potency [8] | outcome [9] | Potency [10] | Potency [11] | Potency [12] | outcome [13] | outcome [14] | outcome [15]

C=CCn1c(=O)n([C@@H]2O[C@H](CO)[C@@H](O)[C@H]2O)c2nc(N)[nH]c(=O)c21
inactive: Potency [1] | Potency [2] | outcome [3] | Potency [4] | Potency [5] | Potency [16] | Potency [6] | Potency [17] | outcome [7] | Potency [8] | Potency [10] | Potency [18] | Potency [11] | outcome [19] | outcome [13] | outcome [14] | outcome [15]

N#CCN(CC#N)CCN(CC#N)CC#N
inactive: Potency [1] | Potency [2] | outcome [3] | Potency [4] | Potency [5] | Potency [20] | outcome [7] | Potency [8] | outcome [9] | Potency [18] | Potency [11] | Potency [12] | outcome [19] | outcome [13] | outcome [14] | outcome [15]

CCC(C)OC(=O)N1CCCCC1CCO (stereo unspecified)
inactive: Potency [1] | Potency [2] | outcome [3] | Potency [5] | Potency [20] | Potency [6] | outcome [7] | Potency [8] | outcome [9] | Potency [10] | Potency [18] | Potency [12] | outcome [13] | outcome [14] | outcome [15]

Cc1c(C)n(CCN(C)C)c2ccc(C(=O)OCCN(C)C)cc12
inactive: Potency [1] | Potency [2] | outcome [3] | Potency [4] | Potency [5] | Potency [6] | Potency [17] | outcome [9] | outcome [19] | outcome [13] | outcome [14] | outcome [15]

C[C@H]1O[C@@H](n2cc(F)c(=O)[nH]c2=O)[C@H](O)[C@@H]1O
inactive: Potency [1] | Potency [2] | outcome [3] | Potency [4] | Potency [5] | Potency [20] | outcome [7] | Potency [8] | outcome [9] | Potency [10] | Potency [18] | Potency [11] | outcome [19] | outcome [14] | outcome [15]

CSc1ccc(C=O)cc1
inactive: Potency [1] | Potency [2] | outcome [3] | Potency [4] | Potency [5] | Potency [6] | outcome [7] | Potency [8] | outcome [9] | Potency [10] | Potency [18] | Potency [11] | Potency [12] | outcome [19] | outcome [13] | outcome [14]

NC(=S)Nc1cccc2ccccc12
inactive: activity change [1] -0.099% [at 8.39 µM, active compounds read high] | activity change, negative = inhibition [2] 0.0462% [at 8.39 µM] | activation [3] -0.309% [at 8.39 µM] | activity, negative = inhibition [4] -5.64% [at 8.39 µM] | activity change, negative = cytotoxicity [5] -0.514% [at 8.39 µM] | cAMP activity change [7] 4.82% [at 8.39 µM] | activity change, negative = inhibition [8] 2.83% [at 8.39 µM] | activity change, negative = cytotoxicity [9] 0.0918% [at 8.39 µM] | activity change, negative = inhibition [18] -2.03% [at 8.39 µM] | activity change, negative = cytotoxicity [11] -13.4% [at 8.39 µM] | activity change, negative = cytotoxicity [12] -0.848% [at 8.39 µM] | viability change, negative = cytotoxic [19] 11.5% [at 6.97 µM] | activity change, negative = cytotoxicity [13] -4.69% [at 6.97 µM] | activation [14] -0.913% [at 6.97 µM] | activity, negative = inhibition [15] -0.447% [at 4.65 µM]
